Source: PubChem BioAssay (NCI)
This is part of a sample that, as a whole, favours compounds with a hit. Of some 83,000 tested, about 20% had one in any assay.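 96-well plates, one dose, 48 hours. Percent growth reported; active if below 10.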 Activity calls are given as the source filed them.

Columns and labels:
Experiment in all cases: NCI-60 one-dose screen, 48 h (100 = growth as untreated, 0 = no growth, -100 = all killed)
Settings in all cases: 10 µM unless noted
NCI-H23 lung = test system: NCI-H23 lung
NCI-H226 lung = test system: NCI-H226 lung
NCI-H322M lung = test system: NCI-H322M lung
HOP-62 NSCLC = test system: HOP-62 NSCLC
NCI-H460 lung = test system: NCI-H460 lung
HOP-92 NSCLC = test system: HOP-92 NSCLC
NCI-H522 lung = test system: NCI-H522 lung
A549/ATCC NSCLC = test system: A549/ATCC NSCLC
786-0 renal = test system: 786-0 renal
COLO 205 colon = test system: COLO 205 colon

Measured: growth

CC(C)NC(=O)c1cc(-c2ccc(NC(=O)Nc3ccc(F)cc3)cc2)nc2cccnc12
inactive: NCI-H23 lung 99.4% | NCI-H226 lung 99.1% | NCI-H322M lung 104% | HOP-62 NSCLC 101% | NCI-H460 lung 104% | HOP-92 NSCLC 96.7% | NCI-H522 lung 96.8% | A549/ATCC NSCLC 104% | 786-0 renal 97.1% | COLO 205 colon 118%

Cn1c2nc3ccccc3c-2cc2ccccc21
inactive: NCI-H23 lung 44.9% | NCI-H226 lung 53% | HOP-62 NSCLC 51.3% | NCI-H460 lung 13.4% | HOP-92 NSCLC 57.2% | NCI-H522 lung 41.6% | A549/ATCC NSCLC 28.4% | 786-0 renal 38% | COLO 205 colon 26%
active: NCI-H322M lung 4.32%

O=C(NCCNc1cc(-c2cn(-c3ccccc3)nc2-c2cccc(O)c2)ccn1)Nc1cc(C(F)(F)F)cc(C(F)(F)F)c1
inactive: NCI-H23 lung 98.1% | NCI-H226 lung 85% | NCI-H322M lung 86.5% | HOP-62 NSCLC 95% | NCI-H460 lung 102% | HOP-92 NSCLC 89.6% | NCI-H522 lung 92.2% | A549/ATCC NSCLC 96.5% | 786-0 renal 99% | COLO 205 colon 107%

CN(C)c1cccc2c(S(=O)(=O)Nc3cccc(-c4csc(NC(=O)CCCCCN5CCN(CCO)CC5)n4)c3)cccc12
inactive: NCI-H23 lung 81.3% | NCI-H226 lung 91.2% | NCI-H322M lung 88.2% | HOP-62 NSCLC 84.9% | NCI-H460 lung 82.6% | HOP-92 NSCLC 37.5% | NCI-H522 lung 84.4% | A549/ATCC NSCLC 74.9% | 786-0 renal 77.5% | COLO 205 colon 81.1%

CN1CCN(Cc2ccc(NC(=O)c3cncc(C#Cc4cnc5ccc(N6CCOCC6)nn45)c3)cc2C(F)(F)F)CC1
active: NCI-H23 lung -65.9% | NCI-H226 lung -62.3% | NCI-H322M lung -11.3% | HOP-62 NSCLC -79.7% | NCI-H460 lung -80.6% | HOP-92 NSCLC -25.6% | NCI-H522 lung -79.2% | A549/ATCC NSCLC -84.9% | 786-0 renal -80.7% | COLO 205 colon -87.3%

COc1cc2oc(-c3cccc(NC(=O)[C@@H](N)C(C)C)c3)cc(=O)c2c(OC)c1OC
inactive: NCI-H23 lung 103% | NCI-H226 lung 107% | NCI-H322M lung 102% | HOP-62 NSCLC 103% | NCI-H460 lung 103% | HOP-92 NSCLC 91.9% | NCI-H522 lung 92.7% | A549/ATCC NSCLC 94.6% | 786-0 renal 87.1% | COLO 205 colon 111%

C#CCOc1ccc(/C=N/Nc2nc(-c3ccc(OC)cc3)cs2)cc1
inactive: NCI-H23 lung 68.9% | NCI-H226 lung 63.7% | NCI-H322M lung 95% | HOP-62 NSCLC 97.6% | NCI-H460 lung 77.3% | HOP-92 NSCLC 68.6% | NCI-H522 lung 70.1% | A549/ATCC NSCLC 77% | 786-0 renal 89.2% | COLO 205 colon 96.1%

N#C/C(=C\c1ccc(-c2ccc(Cl)c(Cl)c2)o1)C(=O)Nc1ncc(Cc2ccc(Cl)cc2)s1
active: NCI-H460 lung -42.4%
inactive: NCI-H23 lung 38.2% | NCI-H226 lung 73.6% | NCI-H322M lung 33% | HOP-62 NSCLC 72.1% | HOP-92 NSCLC 81.5% | NCI-H522 lung 47.1% | A549/ATCC NSCLC 11.6% | 786-0 renal 11.4% | COLO 205 colon 55.8%

CC(C)NC(=O)c1cc(-c2ccc(NC(=O)Nc3ccc(F)c(C(F)(F)F)c3)cc2)nc2cccnc12
inactive: NCI-H23 lung 93.2% | NCI-H226 lung 94.8% | NCI-H322M lung 107% | HOP-62 NSCLC 80.8% | NCI-H460 lung 86.4% | HOP-92 NSCLC 90.1% | NCI-H522 lung 87.4% | A549/ATCC NSCLC 86.8% | 786-0 renal 88.3% | COLO 205 colon 114%

O=S(=O)(NCCCNc1nccc(-c2[nH]c(-c3ccccc3)nc2-c2ccc(F)c(O)c2)n1)c1ccccc1
inactive: NCI-H23 lung 96.5% | NCI-H226 lung 99.4% | NCI-H322M lung 117% | HOP-62 NSCLC 120% | NCI-H460 lung 87.3% | HOP-92 NSCLC 105% | NCI-H522 lung 91.2% | A549/ATCC NSCLC 98.3% | 786-0 renal 113% | COLO 205 colon 95.5%

CNC(=O)c1cc(N2CCc3cc(NC(=O)Nc4ccc(N5CCOCC5)c(C(F)(F)F)c4)ccc32)ccn1
inactive: NCI-H23 lung 18.7% | NCI-H226 lung 35.2% | NCI-H322M lung 56.2% | HOP-62 NSCLC 12.1% | HOP-92 NSCLC 14.1% | NCI-H522 lung 45.8% | A549/ATCC NSCLC 43.7% | 786-0 renal 27.3% | COLO 205 colon 26.7%
active: NCI-H460 lung 9.77%

O=C(CSc1nc2ccccc2c(=O)n1-c1ccc(Cl)cc1)N/N=C/c1ccc(Oc2ccc(Cl)cc2)cc1
inactive: NCI-H226 lung 75.6% | NCI-H322M lung 89.8% | HOP-62 NSCLC 32.6% | NCI-H522 lung 20.7% | A549/ATCC NSCLC 16.5% | COLO 205 colon 14.6%
active: NCI-H23 lung 3.12% | NCI-H460 lung -34.5% | HOP-92 NSCLC 2.59% | 786-0 renal -4.71%

C[C@H]1OCC2(CCN(c3cnc(C(=O)Nc4cc(F)cc5cccnc45)cn3)CC2)[C@H]1N
inactive: NCI-H23 lung 75.3% | NCI-H226 lung 80% | NCI-H322M lung 81.4% | HOP-62 NSCLC 84.1% | NCI-H460 lung 89.1% | HOP-92 NSCLC 34.7% | NCI-H522 lung 31.6% | A549/ATCC NSCLC 77.3% | 786-0 renal 60.1% | COLO 205 colon 13.3%
